# Measured values as given in ChEMBL document CHEMBL1961873, “Compounds: GSK PKIS; Assays: Nanosyn kinase panel” (2012).
# Columns and labels:
# [1] = target: Sphingosine kinase 1 (Homo sapiens) (UniProt Q9NYA1); conditions: at 1 µM;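 note: mean SPHK1 inhibition value reported from the GSK PKIS kinase panel screen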
# [2] = target: T1, Sphingosine kinase 2 (Homo sapiens) (UniProt Q9NRA0); conditions: at 0.1 µM
# T1 sequence (whole entry): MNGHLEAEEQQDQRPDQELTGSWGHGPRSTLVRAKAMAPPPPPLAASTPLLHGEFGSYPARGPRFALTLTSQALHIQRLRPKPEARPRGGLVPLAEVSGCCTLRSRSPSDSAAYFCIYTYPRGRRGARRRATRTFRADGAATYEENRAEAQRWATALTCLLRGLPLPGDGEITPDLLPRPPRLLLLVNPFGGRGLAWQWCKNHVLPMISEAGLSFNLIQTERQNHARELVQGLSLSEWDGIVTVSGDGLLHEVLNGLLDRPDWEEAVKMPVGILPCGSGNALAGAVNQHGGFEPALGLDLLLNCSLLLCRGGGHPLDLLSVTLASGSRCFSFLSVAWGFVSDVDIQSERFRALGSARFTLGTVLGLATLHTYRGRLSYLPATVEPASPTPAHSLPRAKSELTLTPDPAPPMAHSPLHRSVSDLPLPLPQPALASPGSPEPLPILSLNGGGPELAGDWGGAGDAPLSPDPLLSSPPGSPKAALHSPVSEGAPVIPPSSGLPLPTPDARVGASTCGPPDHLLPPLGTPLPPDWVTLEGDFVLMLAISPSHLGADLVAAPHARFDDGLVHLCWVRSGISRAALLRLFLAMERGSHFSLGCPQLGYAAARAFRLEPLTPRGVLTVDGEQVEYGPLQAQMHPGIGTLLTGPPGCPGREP
# [3] = target: T1, Sphingosine kinase 2 (Homo sapiens); conditions: at 1 µM
# [4] = target: Casein kinase II subunit alpha (Homo sapiens) (UniProt P68400); conditions: at 0.1 µM
# Casein kinase II subunit alpha (Homo sapiens), sequence (P68400 whole entry, looked up): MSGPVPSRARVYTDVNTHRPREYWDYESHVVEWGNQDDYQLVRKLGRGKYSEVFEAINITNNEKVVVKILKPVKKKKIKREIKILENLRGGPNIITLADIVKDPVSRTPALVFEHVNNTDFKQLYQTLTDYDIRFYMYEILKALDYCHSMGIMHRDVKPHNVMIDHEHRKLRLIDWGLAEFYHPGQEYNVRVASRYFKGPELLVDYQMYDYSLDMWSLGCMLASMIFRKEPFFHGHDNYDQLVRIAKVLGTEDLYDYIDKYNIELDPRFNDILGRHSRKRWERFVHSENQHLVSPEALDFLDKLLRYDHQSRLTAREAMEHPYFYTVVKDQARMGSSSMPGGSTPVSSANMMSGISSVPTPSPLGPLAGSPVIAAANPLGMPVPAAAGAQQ
# [5] = target: Casein kinase II subunit alpha (Homo sapiens) (UniProt P68400); conditions: at 1 µM
# [6] = target: T2, Inhibitor of nuclear factor kappa-B kinase subunit alpha (Homo sapiens) (UniProt O15111); conditions: at 0.1 µM
# T2 sequence (whole entry): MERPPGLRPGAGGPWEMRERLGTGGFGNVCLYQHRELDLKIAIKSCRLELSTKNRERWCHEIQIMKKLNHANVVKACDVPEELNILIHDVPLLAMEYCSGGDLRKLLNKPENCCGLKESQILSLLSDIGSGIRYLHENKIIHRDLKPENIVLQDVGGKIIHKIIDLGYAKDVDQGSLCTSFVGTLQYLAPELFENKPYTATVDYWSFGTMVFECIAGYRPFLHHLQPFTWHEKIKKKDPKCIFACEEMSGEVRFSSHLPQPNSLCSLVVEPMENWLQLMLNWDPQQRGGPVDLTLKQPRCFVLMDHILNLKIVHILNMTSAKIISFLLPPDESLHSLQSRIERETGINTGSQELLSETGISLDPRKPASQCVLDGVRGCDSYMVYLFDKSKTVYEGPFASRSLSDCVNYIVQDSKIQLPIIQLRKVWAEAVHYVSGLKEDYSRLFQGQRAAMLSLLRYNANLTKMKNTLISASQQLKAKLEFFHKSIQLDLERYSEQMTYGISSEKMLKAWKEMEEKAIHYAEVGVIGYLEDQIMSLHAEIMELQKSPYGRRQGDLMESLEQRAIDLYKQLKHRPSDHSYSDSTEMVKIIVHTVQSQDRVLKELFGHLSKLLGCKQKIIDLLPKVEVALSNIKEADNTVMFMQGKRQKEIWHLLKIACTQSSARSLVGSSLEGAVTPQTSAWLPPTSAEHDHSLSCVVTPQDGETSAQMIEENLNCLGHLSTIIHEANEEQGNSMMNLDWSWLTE
# [7] = target: T2, Inhibitor of nuclear factor kappa-B kinase subunit alpha (Homo sapiens); conditions: at 1 µM
# [8] = target: T3, Inhibitor of nuclear factor kappa-B kinase subunit beta (Homo sapiens) (UniProt O14920); conditions: at 0.1 µM
# T3 sequence (whole entry): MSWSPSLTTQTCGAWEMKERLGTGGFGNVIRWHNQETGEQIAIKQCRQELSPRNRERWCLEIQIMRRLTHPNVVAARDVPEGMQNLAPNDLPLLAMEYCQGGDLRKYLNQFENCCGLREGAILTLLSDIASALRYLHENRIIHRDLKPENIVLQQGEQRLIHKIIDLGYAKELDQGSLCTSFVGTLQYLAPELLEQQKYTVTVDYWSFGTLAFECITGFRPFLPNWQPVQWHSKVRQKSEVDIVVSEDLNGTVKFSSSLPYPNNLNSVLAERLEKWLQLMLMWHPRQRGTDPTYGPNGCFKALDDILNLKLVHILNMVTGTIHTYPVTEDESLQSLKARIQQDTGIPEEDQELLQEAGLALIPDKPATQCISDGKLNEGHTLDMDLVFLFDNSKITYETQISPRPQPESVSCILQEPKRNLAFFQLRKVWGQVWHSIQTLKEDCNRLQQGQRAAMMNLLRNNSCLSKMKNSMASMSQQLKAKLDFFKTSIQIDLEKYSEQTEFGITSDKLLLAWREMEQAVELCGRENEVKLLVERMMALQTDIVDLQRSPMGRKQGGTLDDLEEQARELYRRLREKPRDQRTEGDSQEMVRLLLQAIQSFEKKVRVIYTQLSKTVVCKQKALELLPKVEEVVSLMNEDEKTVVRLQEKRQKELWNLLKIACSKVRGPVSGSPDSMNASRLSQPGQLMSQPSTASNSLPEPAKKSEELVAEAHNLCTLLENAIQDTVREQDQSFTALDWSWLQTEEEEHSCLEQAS
# [9] = target: T3, Inhibitor of nuclear factor kappa-B kinase subunit beta (Homo sapiens); conditions: at 1 µM
# [10] = target: T4, Inhibitor of nuclear factor kappa-B kinase subunit epsilon (Homo sapiens) (UniProt Q14164); conditions: at 0.1 µM
# T4 sequence (whole entry): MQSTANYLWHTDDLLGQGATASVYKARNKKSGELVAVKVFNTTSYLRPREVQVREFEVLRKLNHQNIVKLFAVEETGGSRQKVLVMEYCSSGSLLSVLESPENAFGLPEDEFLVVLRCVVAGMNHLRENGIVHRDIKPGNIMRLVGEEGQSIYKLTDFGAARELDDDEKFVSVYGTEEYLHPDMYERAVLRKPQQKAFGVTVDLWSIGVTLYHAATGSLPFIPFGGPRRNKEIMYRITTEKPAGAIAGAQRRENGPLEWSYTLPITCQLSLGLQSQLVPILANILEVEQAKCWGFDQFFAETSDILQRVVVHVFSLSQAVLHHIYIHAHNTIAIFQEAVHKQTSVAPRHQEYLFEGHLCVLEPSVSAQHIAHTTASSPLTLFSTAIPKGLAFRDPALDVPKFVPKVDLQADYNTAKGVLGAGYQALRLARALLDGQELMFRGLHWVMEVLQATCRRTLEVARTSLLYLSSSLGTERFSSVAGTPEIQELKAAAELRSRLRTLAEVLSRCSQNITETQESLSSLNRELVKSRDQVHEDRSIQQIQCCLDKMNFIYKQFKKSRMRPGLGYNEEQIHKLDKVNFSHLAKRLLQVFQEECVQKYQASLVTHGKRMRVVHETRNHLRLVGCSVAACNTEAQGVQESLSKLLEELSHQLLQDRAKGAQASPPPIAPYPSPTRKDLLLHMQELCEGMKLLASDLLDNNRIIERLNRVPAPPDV
# [11] = target: T4, Inhibitor of nuclear factor kappa-B kinase subunit epsilon (Homo sapiens); conditions: at 1 µM
# [12] = target: T5, Serine/threonine-protein kinase Nek1 (Homo sapiens) (UniProt Q96PY6); conditions: at 0.1 µM
# T5 sequence (whole entry): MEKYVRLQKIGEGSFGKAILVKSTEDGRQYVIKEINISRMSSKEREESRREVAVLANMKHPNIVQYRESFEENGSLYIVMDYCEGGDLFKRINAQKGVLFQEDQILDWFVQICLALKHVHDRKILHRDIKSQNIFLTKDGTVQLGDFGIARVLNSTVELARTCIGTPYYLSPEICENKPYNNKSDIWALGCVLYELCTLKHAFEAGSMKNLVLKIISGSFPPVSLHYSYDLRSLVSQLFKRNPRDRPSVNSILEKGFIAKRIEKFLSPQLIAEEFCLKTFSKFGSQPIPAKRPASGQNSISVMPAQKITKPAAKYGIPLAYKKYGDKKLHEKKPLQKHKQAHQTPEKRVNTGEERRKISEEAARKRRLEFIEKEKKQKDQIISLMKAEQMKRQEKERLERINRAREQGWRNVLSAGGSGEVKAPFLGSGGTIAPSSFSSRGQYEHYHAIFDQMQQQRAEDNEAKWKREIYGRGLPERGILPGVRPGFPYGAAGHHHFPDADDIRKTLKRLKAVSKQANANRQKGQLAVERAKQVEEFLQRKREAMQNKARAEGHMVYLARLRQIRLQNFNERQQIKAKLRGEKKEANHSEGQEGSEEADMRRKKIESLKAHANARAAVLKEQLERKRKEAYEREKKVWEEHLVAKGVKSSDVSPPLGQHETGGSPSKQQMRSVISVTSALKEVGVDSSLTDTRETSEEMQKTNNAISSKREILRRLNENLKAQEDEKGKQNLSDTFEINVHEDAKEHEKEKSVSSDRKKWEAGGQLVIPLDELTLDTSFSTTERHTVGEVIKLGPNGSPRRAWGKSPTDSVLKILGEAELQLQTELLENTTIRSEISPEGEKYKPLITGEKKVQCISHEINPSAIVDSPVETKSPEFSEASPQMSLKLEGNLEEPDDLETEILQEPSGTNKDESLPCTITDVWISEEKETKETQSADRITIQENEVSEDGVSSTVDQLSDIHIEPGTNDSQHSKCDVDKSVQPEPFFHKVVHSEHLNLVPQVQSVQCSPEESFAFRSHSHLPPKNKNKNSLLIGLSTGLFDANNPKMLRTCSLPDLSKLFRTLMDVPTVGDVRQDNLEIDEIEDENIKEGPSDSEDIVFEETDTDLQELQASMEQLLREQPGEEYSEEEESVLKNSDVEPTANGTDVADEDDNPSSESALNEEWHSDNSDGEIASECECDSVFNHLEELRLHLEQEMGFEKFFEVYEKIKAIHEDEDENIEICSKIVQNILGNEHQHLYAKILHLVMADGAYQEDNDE
# [13] = target: T5, Serine/threonine-protein kinase Nek1 (Homo sapiens); conditions: at 1 µM
# [14] = target: T6, Serine/threonine-protein kinase Nek2 (Homo sapiens) (UniProt P51955); conditions: at 0.1 µM
# T6 sequence (whole entry): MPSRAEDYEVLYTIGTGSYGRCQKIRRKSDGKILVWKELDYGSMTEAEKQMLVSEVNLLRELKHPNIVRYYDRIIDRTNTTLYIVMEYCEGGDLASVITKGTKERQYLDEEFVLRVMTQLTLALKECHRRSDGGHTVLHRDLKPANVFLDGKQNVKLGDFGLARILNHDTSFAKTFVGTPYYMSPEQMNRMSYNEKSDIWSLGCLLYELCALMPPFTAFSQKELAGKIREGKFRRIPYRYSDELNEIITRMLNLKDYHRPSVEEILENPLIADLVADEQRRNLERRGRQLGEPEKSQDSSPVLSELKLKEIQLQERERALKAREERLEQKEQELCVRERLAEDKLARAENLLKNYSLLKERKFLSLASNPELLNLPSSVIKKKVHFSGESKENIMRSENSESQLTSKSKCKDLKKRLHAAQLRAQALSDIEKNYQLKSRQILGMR
# [15] = target: T6, Serine/threonine-protein kinase Nek2 (Homo sapiens); conditions: at 1 µM
# [16] = target: Serine/threonine-protein kinase Nek6 (Homo sapiens) (UniProt Q9HC98); conditions: at 0.1 µM
# Serine/threonine-protein kinase Nek6 (Homo sapiens), sequence (Q9HC98 whole entry): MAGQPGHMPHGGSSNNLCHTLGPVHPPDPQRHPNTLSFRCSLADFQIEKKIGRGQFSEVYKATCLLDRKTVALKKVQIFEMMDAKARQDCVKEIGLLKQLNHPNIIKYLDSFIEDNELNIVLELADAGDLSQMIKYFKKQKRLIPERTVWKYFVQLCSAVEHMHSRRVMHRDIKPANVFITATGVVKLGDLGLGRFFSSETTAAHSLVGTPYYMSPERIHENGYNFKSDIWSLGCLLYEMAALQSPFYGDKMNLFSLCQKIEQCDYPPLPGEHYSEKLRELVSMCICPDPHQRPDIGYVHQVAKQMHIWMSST
# [17] = target: Serine/threonine-protein kinase Nek6 (Homo sapiens) (UniProt Q9HC98); conditions: at 1 µM
# [18] = target: Serine/threonine-protein kinase Nek7 (Homo sapiens) (UniProt Q8TDX7); conditions: at 0.1 µM
# Serine/threonine-protein kinase Nek7 (Homo sapiens), sequence (Q8TDX7 whole entry, looked up): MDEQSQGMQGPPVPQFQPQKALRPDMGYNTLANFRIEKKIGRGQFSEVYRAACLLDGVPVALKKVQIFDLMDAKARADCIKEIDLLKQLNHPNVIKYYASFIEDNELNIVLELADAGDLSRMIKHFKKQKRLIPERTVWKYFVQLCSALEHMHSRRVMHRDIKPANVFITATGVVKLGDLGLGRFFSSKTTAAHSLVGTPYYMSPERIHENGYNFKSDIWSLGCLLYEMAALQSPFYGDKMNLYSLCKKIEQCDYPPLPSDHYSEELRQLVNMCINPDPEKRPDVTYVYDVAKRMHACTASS
# [19] = target: Serine/threonine-protein kinase Nek7 (Homo sapiens) (UniProt Q8TDX7); conditions: at 1 µM
# [20] = target: T7, Serine/threonine-protein kinase Nek9 (Homo sapiens) (UniProt Q8TD19); conditions: at 0.1 µM;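 note: reported value is the mean percent inhibition of NEK9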
# T7 sequence (whole entry): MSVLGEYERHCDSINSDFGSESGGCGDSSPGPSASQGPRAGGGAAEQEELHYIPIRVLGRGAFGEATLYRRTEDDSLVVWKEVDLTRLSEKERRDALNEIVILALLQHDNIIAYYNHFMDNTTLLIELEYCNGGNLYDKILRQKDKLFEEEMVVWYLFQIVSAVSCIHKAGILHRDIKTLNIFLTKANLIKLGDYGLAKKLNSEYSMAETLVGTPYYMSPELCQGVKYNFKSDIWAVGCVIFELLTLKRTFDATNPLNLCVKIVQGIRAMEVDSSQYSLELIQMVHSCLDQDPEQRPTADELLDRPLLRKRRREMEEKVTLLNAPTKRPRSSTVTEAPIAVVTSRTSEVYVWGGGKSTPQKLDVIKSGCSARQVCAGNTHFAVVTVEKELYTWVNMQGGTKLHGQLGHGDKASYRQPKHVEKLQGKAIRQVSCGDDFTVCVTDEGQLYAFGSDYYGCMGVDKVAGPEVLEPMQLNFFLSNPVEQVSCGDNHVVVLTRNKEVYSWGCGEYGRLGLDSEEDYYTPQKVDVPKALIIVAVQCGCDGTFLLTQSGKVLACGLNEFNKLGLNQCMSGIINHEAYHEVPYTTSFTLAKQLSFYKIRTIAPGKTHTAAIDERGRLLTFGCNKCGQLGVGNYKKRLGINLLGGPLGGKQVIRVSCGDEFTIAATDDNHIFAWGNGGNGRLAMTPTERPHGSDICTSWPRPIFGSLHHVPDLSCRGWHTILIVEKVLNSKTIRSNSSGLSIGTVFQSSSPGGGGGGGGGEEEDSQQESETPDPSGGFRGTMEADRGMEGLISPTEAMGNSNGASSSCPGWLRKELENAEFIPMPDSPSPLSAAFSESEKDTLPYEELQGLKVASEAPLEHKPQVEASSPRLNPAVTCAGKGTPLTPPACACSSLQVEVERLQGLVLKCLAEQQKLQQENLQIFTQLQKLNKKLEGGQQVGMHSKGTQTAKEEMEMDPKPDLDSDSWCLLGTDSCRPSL
# Sphingosine kinase 1 (Homo sapiens), sequence (Q9NYA1 whole entry): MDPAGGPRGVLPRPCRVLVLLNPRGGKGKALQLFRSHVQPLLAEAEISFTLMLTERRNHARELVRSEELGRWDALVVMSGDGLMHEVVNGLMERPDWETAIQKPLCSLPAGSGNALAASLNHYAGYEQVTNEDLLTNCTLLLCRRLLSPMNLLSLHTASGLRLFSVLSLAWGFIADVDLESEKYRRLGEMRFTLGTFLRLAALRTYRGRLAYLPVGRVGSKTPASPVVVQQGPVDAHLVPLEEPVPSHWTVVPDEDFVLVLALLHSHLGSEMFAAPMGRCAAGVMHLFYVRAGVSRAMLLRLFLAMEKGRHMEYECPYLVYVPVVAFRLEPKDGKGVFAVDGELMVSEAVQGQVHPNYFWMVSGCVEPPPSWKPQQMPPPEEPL
compound,measurement,setting,value
NC(=O)c1ccc(Oc2nccc(-c3c(-c4ccc(F)cc4)ncn3C3CCNCC3)n2)cc1,inhibition,[1],2.16%
same,inhibition,[2],0.71%
same,inhibition,[3],0.08%
same,inhibition,[4],2.95%
same,inhibition,[5],2.91%
same,inhibition,[6],5.54%
same,inhibition,[7],7.33%
same,inhibition,[8],7.24%
same,inhibition,[9],6.83%
same,inhibition,[10],8.54%
same,inhibition,[11],7.38%
same,inhibition,[12],4.02%
same,inhibition,[13],5.01%
same,inhibition,[14],6.78%
same,inhibition,[15],5.63%
same,inhibition,[16],1.6%
same,inhibition,[17],1.67%
same,inhibition,[18],3.46%
same,inhibition,[19],9.69%
same,inhibition,[20],6.05%
